According to PMC7826789 (International Journal of Molecular Sciences, 2021):

Experiments:
PIP5K2B = test system: T1, PIP5K2B; details: Compound Concentration (nM):1000
T1 construct: gene PIP4K2B

PIP5K2C = test system: T2, PIP5K2C; details: Compound Concentration (nM):1000
T2 construct: gene PIP4K2C

PKAC-alpha = test system: T3, PKAC-alpha; details: Compound Concentration (nM):1000
T3 construct: gene PRKACA

PKAC-beta = test system: T4, PKAC-beta; details: Compound Concentration (nM):1000
T4 construct: gene PRKACB

PKMYT1 = details: Compound Concentration (nM):1000
PKN1 = details: Compound Concentration (nM):1000
PKN2 = details: Compound Concentration (nM):1000
PKNB(M.tuberculosis) = details: 1 µM
PLK1 = details: Compound Concentration (nM):1000
PLK2 = details: Compound Concentration (nM):1000
PLK3 = details: Compound Concentration (nM):1000
PLK4 = details: Compound Concentration (nM):1000
PRKCD = details: Compound Concentration (nM):1000
PRKCE = details: Compound Concentration (nM):1000
PRKCH = details: Compound Concentration (nM):1000
PRKCI = details: Compound Concentration (nM):1000
PRKCQ = details: Compound Concentration (nM):1000
PRKD1 = details: Compound Concentration (nM):1000
PRKD2 = details: Compound Concentration (nM):1000
PRKD3 = details: Compound Concentration (nM):1000
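Note: KINOMEscan scanMAX binding as percent activity remaining versus control; lower means stronger binding.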

Structure (SMILES) | Percent Control (PIP5K2B) [%] | Percent Control (PIP5K2C) [%] | Percent Control (PKAC-alpha) [%] | Percent Control (PKAC-beta) [%] | Percent Control (PKMYT1) [%] | Percent Control (PKN1) [%] | Percent Control (PKN2) [%] | Percent Control (PKNB(M.tuberculosis)) [%] | Percent Control (PLK1) [%] | Percent Control (PLK2) [%] | Percent Control (PLK3) [%] | Percent Control (PLK4) [%] | Percent Control (PRKCD) [%] | Percent Control (PRKCE) [%] | Percent Control (PRKCH) [%] | Percent Control (PRKCI) [%] | Percent Control (PRKCQ) [%] | Percent Control (PRKD1) [%] | Percent Control (PRKD2) [%] | Percent Control (PRKD3) [%]
O=C1Nc2ccc(C(=O)c3ccco3)cc2C1=Cc1cc(Cl)c(O)c(Cl)c1 [GW406108X] | 95 | 65 | 100 | 100 | 100 | 83 | 63 | 90 | 49 | 27 | 37 | 63 | 100 | 100 | 100 | 100 | 100 | 100 | 100 | 100
Cc1cc(O)cc(C)c1/C=C/c1cncc(C(N)=O)c1 [GW435821X] | 100 | 84 | 100 | 100 | 74 | 100 | 65 | 99 | 100 | 93 | 90 | 85 | 87 | 93 | 100 | 100 | 90 | 100 | 100 | 79
COc1cc2ncn(-c3cc(O[C@H](C)c4ccccc4Cl)c(C(N)=O)s3)c2cc1OC [GSK237701A] | 15 | 20 | 100 | 96 | 100 | 100 | 83 | 62 | – | 1.8 | 2 | 30 | 100 | 91 | 100 | 78 | 100 | 100 | 100 | 49
COc1cccc(-c2c[nH]c3c(N/N=C/c4ccncc4)ncnc23)c1 [GW814408X] | 100 | 9.1 | 100 | 100 | 100 | 100 | 100 | 99 | 95 | 100 | 100 | 96 | 100 | 100 | 100 | 30 | 100 | 100 | 100 | 91
NS(=O)(=O)c1ccc(N/N=C2\C(=O)Nc3ccc(C(=O)NCCc4c[nH]cn4)cc32)cc1 [GW300660X] | 100 | 48 | 100 | 100 | 100 | 100 | 80 | 92 | 100 | 75 | 76 | 81 | 100 | 98 | 100 | 90 | 100 | 100 | 100 | 85
Cl.O=S1CCN(Cc2ccc(-c3ccc4ncnc(Nc5ccc(OCc6ccccc6)c(F)c5)c4c3)o2)CC1 [GW576924A] | 100 | 63 | 100 | 100 | 100 | 100 | 100 | 100 | 100 | 100 | 100 | 100 | 100 | 91 | 100 | 100 | 100 | 100 | 100 | 100
CN(C)c1cc2c(Nc3ccc4c(cnn4Cc4ccccc4)c3)ncnc2cn1 [GW282974X] | 100 | 100 | 100 | 95 | 73 | 90 | 88 | 68 | 71 | 100 | 100 | 66 | 100 | 100 | 97 | 88 | 100 | 100 | 95 | 89
CCn1c(-c2nonc2N)nc2c(C#CC(C)(C)O)nc(OCCNC)cc21.Cl [GSK949675] | 100 | 78 | 21 | 16 | 100 | 9.3 | 100 | 0.7 | 100 | 100 | 100 | 90 | 40 | 0 | 15 | 61 | 3.3 | 95 | 100 | 88
Cl.O=C(Nc1ccc(Oc2ccc3[nH]c(NC(=O)c4ccco4)nc3c2)cc1)Nc1cc(C(F)(F)F)ccc1F [GW683134A] | 100 | 76 | 100 | 100 | 100 | 100 | 79 | 99 | 100 | 88 | 86 | 100 | 99 | 100 | 92 | 100 | 100 | 68 | 100 | 82
CCS(=O)(=O)c1ccc(OC)c(Nc2ncc(-c3cccc(F)c3)o2)c1 [GW621970X] | 99 | 3.8 | 100 | 100 | 100 | 100 | 68 | 100 | 96 | 93 | 100 | 40 | 100 | 100 | 100 | 100 | 100 | 100 | 100 | 85
Cl.c1ccc(Cc2nc3ccc(Nc4ncnc5ccccc45)cc3[nH]2)cc1 [GR269666A] | 100 | 71 | 100 | 100 | 100 | 92 | 100 | 100 | 80 | 100 | 100 | 100 | 100 | 78 | 100 | 100 | 88 | 100 | 100 | 100
COc1ccc2cc(-c3c(-c4ccncc4)nc(-c4ccc(S(C)(=O)=O)cc4C)n3C)ccc2c1 [SB-633825] | 83 | 73 | 96 | 65 | 89 | 86 | 100 | 83 | 63 | 89 | 67 | 85 | 91 | 90 | 100 | 68 | 59 | 84 | 100 | 29
COC(=O)Nc1nc2ccc(Oc3ccc(NC(=O)Nc4cc(C(F)(F)F)ccc4F)cc3)cc2s1.Cl [GW693917A] | 100 | 96 | 100 | 95 | 95 | 82 | 57 | 70 | 67 | 96 | 100 | 66 | 100 | 100 | 100 | 91 | 62 | 100 | 100 | 86
NS(=O)(=O)c1ccc(N/N=C2\C(=O)Nc3ccc(Cl)cc32)cc1 [GW280670X] | 98 | 81 | 100 | 100 | 100 | 100 | 97 | 100 | 100 | 100 | 95 | 89 | 99 | 100 | 100 | 100 | 100 | 100 | 100 | 100
NS(=O)(=O)c1ccc(N/N=C2\C(=O)Nc3ccc(C(=O)NCc4ccncc4)cc32)cc1 [GW300657X] | 100 | 51 | 100 | 100 | 83 | 100 | 81 | 100 | 74 | 90 | 83 | 39 | 100 | 97 | 96 | 80 | 100 | 100 | 94 | 85
COc1cc(C)c(N(C)C(=O)CN(C)C)cc1Nc1nc(Nc2cccc(F)c2C(N)=O)c2cc[nH]c2n1 [GSK2219385] | 100 | 92 | 100 | 100 | 78 | 89 | 88 | 63 | 81 | 100 | 94 | 84 | 100 | 100 | 100 | 82 | 92 | 100 | 89 | 88
CN1CCN(C(=O)c2ccc(NC(=O)Nc3ccc(N(C)c4ccnc(Nc5ccc(CS(C)(=O)=O)cc5)n4)cc3)cc2)CC1.Cl [GW830263A] | 17 | 0.9 | 100 | 100 | 96 | 70 | 100 | 87 | 100 | 100 | 100 | 2.7 | 100 | 99 | 100 | 74 | 51 | 100 | 100 | 100
CN(C)CCNC(=O)Nc1ccc(N(C)c2ccnc(Nc3ccc(CS(C)(=O)=O)cc3)n2)cc1.Cl [GW830900A] | 33 | 3.7 | 100 | 100 | 100 | 83 | 64 | 94 | 86 | 100 | 90 | 24 | 100 | 100 | 100 | 85 | 100 | 100 | 100 | 100
COc1cc(N2CCN(C(C)C)CC2)ccc1Nc1nc(Nc2ccc(F)cc2C(=O)NC[C@@H](O)CO)c2cc[nH]c2n1 [GSK1392956A] | 100 | 94 | 100 | 100 | 100 | 100 | 100 | 99 | 6.3 | 100 | 96 | 41 | 100 | 100 | 100 | 97 | 95 | 79 | 57 | 49
Cl.O=C(Nc1ccc(Oc2ccc3[nH]c(NC(=O)c4ccccc4)nc3c2)cc1)Nc1cc(C(F)(F)F)ccc1F [GW709042A] | 100 | 97 | 100 | 100 | 100 | 100 | 60 | 88 | 100 | 98 | 92 | 77 | 87 | 100 | 100 | 90 | 100 | 100 | 100 | 83
